Many of the other results were omitted from the sample, so hits are more common in it than they were.
ST2 IL33 inh = inhibitors of human ST2 (IL1RL1) binding to IL-33, primary screen, biochemical, AlphaLISA | Interleukin-1 receptor-like 1 (Homo sapiens), Q01638 | AlphaLISA ST2-Fc/biotin-IL-33 interaction, 1 h | inhibition, % for hits at 17 µM | 2.3% of 78,000 active; in the data active means inhibition above about 30%
A number is an active result; – = inactive; ! = a repeat was not active.

SMILES | ST2 IL33 inh
O=C(CCN1C(=O)c2cccc([N+](=O)[O-])c2C1=O)Nc1ccc(F)cc1 | –
COC(=O)c1cccc(NC(=S)N[C@H]2CO[C@H]3[C@@H]2OC[C@H]3OC(=O)Nc2ccc(C(C)C)cc2)c1 | 68%
CCOc1ccc(C2Nc3cccc4cccc(c34)N2)cc1 | 36%
CCOc1ccc(C2Oc3c(cc(Br)cc3OC)C=C2[N+](=O)[O-])cc1OC (stereo not drawn) | 36.0%
CC1=C(C(=O)N2CCC(C(=O)Nc3ccc(-c4cccc(C)c4)cc3)CC2)OCCO1 | –
CC(C)c1cc(-c2nc(C3(c4ccc(F)cc4)CCOC3)no2)nc(N)n1 (stereo not drawn) | –
O=C1NCCc2c1[nH]c1ccc([N+](=O)[O-])cc21 | 30%
O=C1C(=Nc2ccccc2)c2ccccc2N1CN1CCN(c2ccc(F)cc2)CC1 | –
CCOc1ccccc1N=Cc1c(O)n(-c2ccccc2C)c(=O)c2ccccc12 | –
O=C(c1ccc(Cl)cc1)N1CCN(c2ccc([N+](=O)[O-])c3ncccc23)CC1 | –
N#Cc1ccccc1Cn1c(=O)n(-c2ccccc2)c(=O)c2sccc21 | –
COc1cccc(C(=O)Nc2ccc(Nc3nc(C)cc(Nc4ccccc4)n3)cc2)c1 | –
O=C(CSc1nc2c(c(=O)n1-c1ccc(F)cc1)SCC2)NCc1ccc(F)cc1 | –
Nc1nc(-c2ccc(-c3ccccc3CN3CCOCC3)cc2)cs1 | 34.0%
N/C(=N/OC(=O)COc1ccc(Cl)cc1)c1cccnc1 | –
O=[N+]([O-])c1ccc(/C=C/c2ccc3ccccc3n2)o1 | 67%
Cc1c(Cl)cccc1N1C(=O)CSC1c1ccc([N+](=O)[O-])cc1 (stereo not drawn) | –
CC(=O)Nc1ccc(-c2cn(C(C)Cn3nc(C)cc3C)nn2)cc1 (stereo not drawn) | –
CN(C)c1oc(-c2ccccc2)nc1S(=O)(=O)c1ccccc1 | –
CC(C)C(C(=O)Nc1ccccc1Br)N1C(=O)c2ccccc2C1=O (stereo not drawn) | –
Cc1ccc(S(=O)(=O)N2CCN(Cc3nc4cccnc4n3-c3ccccc3)CC2)cc1Cl | –
CN(C1CCCCC1)S(=O)(=O)c1ccccc1[N+](=O)[O-] | –
CCCc1cc(C(=O)N2CC(c3ccncc3)C2)ccn1 | –
O=c1[nH]c2ccc(S(=O)(=O)Nc3ccc(F)c(F)c3)cc2[nH]c1=O | –
CCN1Cc2nc(OC)c(CNC(=O)c3cnn4ccn(C)c34)cc2C1=O | –
SMILES | ST2 IL33 inh
COc1ccccc1-n1c(SCc2ccccc2)nc2c(c1=O)SCC2 | –
CCC(Sc1nc(C)cc(C)n1)C(=O)Nc1cc(C)on1 (stereo not drawn) | –
Cc1c(C(=O)N2CCCCC2C)sc2ncnc(N3CCN(c4ccccn4)CC3)c12 (stereo not drawn) | –
CCOC(=O)c1[nH]c2ccccc2c1NC(=O)C1c2ccccc2OC2C=CC=CC21 (stereo not drawn) | –
O=[N+]([O-])c1ccccc1N1CCN(S(=O)(=O)c2ccc(Cl)c(Cl)c2)CC1 | 30%
O=C(Nc1ccc([N+](=O)[O-])cc1)c1cc2ccccc2o1 | –
Cc1nc2c(ccc3nc(NC(=O)c4ccc(C)c(C)c4)sc32)s1 | 41%
COc1cccc(NS(=O)(=O)c2ccc(Cl)s2)c1 | –
Cc1ccc(NC(=O)CSc2ncnc3nc(N(C)C)sc23)c(C)c1 | –
Cc1sc2ncnc(Nc3ccccc3Cl)c2c1C | –
CCCOc1ccc2oc(=O)c3c(c2c1)CCCN3C(=O)CN1CCN(C(=O)c2ccco2)CC1 | –
CCOC=NC1=C(C#N)C(c2ccc(Cl)cc2)C2=C(CC(C)(C)CC2=O)O1 (stereo not drawn) | 79.0%
CCc1nc2cc3nc(CC)c(C)c(C(=O)O)c3cc2c(C(=O)O)c1C | –
CC(C)COc1ccc(-c2nc3s/c(=C\c4cccs4)c(=O)n3n2)cc1 | –
O=C(Nc1ccc(Cc2ccc(NC(=O)c3ccco3)cc2)cc1)c1ccco1 | –
O=C1NC(=Nc2ccccc2)SC1(CO)CO | –
Cc1c(C(=O)Nc2cccc(NC(=O)c3ccccc3Cl)c2)cccc1[N+](=O)[O-] | –
CCOC(=O)C1C(=O)C=C(c2ccco2)CC1c1cccs1 (stereo not drawn) | –
COc1ccc(C2CC(c3ccccc3)=NN2C(=O)c2ccccc2)cc1 (stereo not drawn) | –
Cc1nc2ccc(S(=O)(=O)NCc3ccc(C(C)(C)C)cc3)cc2s1 | –
CCC1=C(c2ccc(OC)cc2)S(=O)(=O)N(CC(=O)NCc2ccccc2OC)C1=O | –
O=c1c(Oc2ccccc2)c(C(F)(F)F)oc2cc(O)ccc12 | –
N#Cc1c(N)nc(SC2CCCCC2=O)c(C#N)c1-c1ccc(O)cc1 (stereo not drawn) | –
CCCCNC(=O)c1ccc(CS(=O)(=O)c2c(Cl)cccc2Cl)o1 | –
COc1ccc(CNC(=O)c2cc3cc4ccc(OC)cc4nc3s2)c(OC)c1 | –
O=[N+]([O-])c1cc(Cl)c2cccnc2c1O | –
Cc1ccc(-c2noc(CCC(=O)NCCCN3CC(C)CC(C)C3)n2)cc1 (stereo not drawn) | –
CN(C)[C@H]1CCN(c2ccnc(C(=O)NCc3ccco3)c2)C1 | –
O=c1c2cnn(-c3ccccc3)c2ncn1Cc1ccc(F)cc1 | –

Assay outcomes deposited in PubChem BioAssay by Paczesny and Yang Labs, IUPUI and University of Michigan.
